Screens from PubChem.
12-LOX inh = inhibitors of human 12S-lipoxygenase ALOX12; P18054; purified 12hLO, xylenol orange hydroperoxide absorbance; Potency, µM (top dose mostly 108 µM), without a hit: at the top dose activity change, negative = inhibition, usual class: inhibitors; 580,000 compounds, 1.1% hits; AID 1671190; further: on the % scale 0 is the no-effect control and ±100 the full control effect
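Hydroperoxide product was detected by ferrous iron/xylenol orange as the 573 to 405 nm absorbance ratio. Arachidonic acid at 40 uM (final) was turned over for 30 min at room temperature by 150 nM human 12hLO, pH 7.0 Hepes buffer, after 15 min compound preincubation.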
Sfp inh = blocks B. subtilis Sfp PPTase activity; Q9F4F7; Biochemical Sfp PPTase activity, qHTS; Potency, µM, for the others: largest response in the series, negative = inhibition, actives largely listed as inhibitors; 310,000 compounds, 3.5% hits; AID 1490;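 further: the enzyme is Sfp with the accession as filed and its product quenches rhodamine fluorescence; 0% = enzyme reaction without inhibitor and -100% = no enzyme wells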
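Fluorescence-quenching assay: 15 nM Sfp-PPTase preincubated 15 min at room temperature with compound, then 5 uM rhodamine-CoA and 12.5 uM BHQ-2-labelled YbbR peptide added. Fluorescence (ex 525/em 598 nm) read at start and after 30 min; difference gives rate.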
G9a inh = G9a (human) methyltransferase inhibition; Q96KQ7; G9a H3K9 monomethylation, AlphaScreen, 2 h; Potency, µM (top dose mostly 102 µM), without a hit: at the highest dose activity, negative = inhibition, most hits filed as inhibitors; 350,000 compounds, 8.8% hits; further: on the % scale 0 is the no-effect control and ±100 the full control effect; nearly all actives have a fitted effect of over 75% in size
Target sequence (Q96KQ7 913-1193 limits assumed): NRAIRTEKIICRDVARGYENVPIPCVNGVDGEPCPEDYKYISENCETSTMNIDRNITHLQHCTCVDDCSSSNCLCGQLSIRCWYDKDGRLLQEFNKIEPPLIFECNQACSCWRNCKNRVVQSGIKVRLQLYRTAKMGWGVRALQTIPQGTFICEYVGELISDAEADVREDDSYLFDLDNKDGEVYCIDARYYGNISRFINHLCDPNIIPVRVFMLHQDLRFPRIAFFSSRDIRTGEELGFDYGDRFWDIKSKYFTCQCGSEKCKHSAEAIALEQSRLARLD
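Compounds were preincubated with 20 nM G9a for 15 min, after which biotinylated H3K9 peptide (500 nM) and SAM (20 uM) started a 2 h room-temperature reaction. Monomethylated product was quantified by antibody-based AlphaScreen chemiluminescence.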
BAZ2B inh = inhibitors of human BAZ2B bromodomain; AID 504333; 360,000 compounds, 4.4% hits; Q9UIF8; Potency, µM (top dose mostly 114 µM), without a hit: top-dose activity change, negative = inhibition, actives largely listed as inhibitors; AlphaScreen BAZ2B-H3K14Ac peptide displacement; further: on the % scale 0 is the no-effect control and ±100 the full control effect; nearly all actives have a fitted effect of over 60% in size
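Compounds, titrated to a top concentration of 110 uM, were incubated 30 min at room temperature with preformed BAZ2B/acetyl-K14 H3 peptide complex (50 nM each). Proximity signal was measured by AlphaScreen after 20 min with beads.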
HP1b chromo inh = inhibitors of HP1-beta chromodomain binding to methylated histone tails. P83916. AlphaScreen HP1-beta / biotin-H3K9me3 peptide binding. Potency, µM (doses to about 114 µM), for inactives: top-dose activity change, negative = inhibition, usual class: inhibitors. 390,000 compounds, 0.56% hits; further: nearly all actives have a fitted effect of over 70% in size
Target sequence (P83916 whole entry, looked up): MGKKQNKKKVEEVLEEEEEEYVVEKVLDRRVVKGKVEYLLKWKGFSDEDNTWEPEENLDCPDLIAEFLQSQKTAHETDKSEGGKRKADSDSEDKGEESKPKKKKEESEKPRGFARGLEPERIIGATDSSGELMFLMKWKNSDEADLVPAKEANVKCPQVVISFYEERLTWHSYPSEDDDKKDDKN
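Compound inhibition of the preformed complex between 50 nM HP1-beta and 50 nM biotinylated H3K9me3 peptide was read by AlphaScreen. Buffer was PBS pH 7.4 with 0.01% Tween-20. Incubations ran 30 min at room temperature, with 10 ug/mL donor/acceptor beads.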
JMJD2A Tudor = inhibitors of human JMJD2A Tudor domain; O75164; AlphaScreen JMJD2A-Tudor / H3K4me3 peptide binding; Potency, µM (titrated, usually from 114 µM), inactives show at the highest dose activity change, negative = inhibition, hits mostly inhibitors; 390,000 compounds, 4.4% hits; AID 504339; further: on the % scale 0 is the no-effect control and ±100 the full control effect; nearly all actives have a fitted effect of over 50% in size
* hit, by the source's call; ! = not active in a repeat; [ ] = dose if it differs, or a comment. Compounds with a hit are over-represented: about 8.7% of the library has one in this group of screens. The call rests on the fitted dose curve; in most records, active means well fitted curve in the direction sought with a large enough effect; inconclusive means small, poorly fitted or top-dose-only effect, or another doubt; inactive means no such curve, though single readings can be large; an effect the other way counts as inactive or inconclusive. Potency means the concentration at half of the fitted maximal effect.

What do the screens show for `COc1ccc(C(=S)N(C)C)cc1OC`?
12-LOX inh: -21.6%; Sfp inh: 44.7µM*; G9a inh: inconclusive; BAZ2B inh: -16.1%; HP1b chromo inh: inconclusive; JMJD2A Tudor: -14.3%

What do the screens show for `COc1cc(CNc2ccc(N3CCN(C(C)=O)CC3)cc2)ccc1OCc1ccc(F)cc1`?
12-LOX inh: inconclusive; Sfp inh: -23.7%; G9a inh: 3.98µM*; BAZ2B inh: 22.4µM*; HP1b chromo inh: inconclusive; JMJD2A Tudor: inconclusive

How did CN1CCN(CCCN2c3ccccc3Sc3ccc(C(F)(F)F)cc32)CC1 do in these assays?
12-LOX inh: inconclusive; Sfp inh: inconclusive; G9a inh: 15.8µM*!; BAZ2B inh: 35.5µM*; HP1b chromo inh: inconclusive; JMJD2A Tudor: inconclusive

What do the screens show for `O=C(CSc1ncn[nH]1)OCN1C(=O)c2ccccc2C1=O`?
12-LOX inh: inconclusive; Sfp inh: -20.9%; G9a inh: 35.5µM*; BAZ2B inh: -2.0%; HP1b chromo inh: 30.5%; JMJD2A Tudor: -2.2%

Results for O=C(CSc1nc2c(cnn2-c2ccc(F)cc2)c(=O)[nH]1)N1N=C(c2cccs2)CC1c1ccc(F)cc1 (stereo unspecified) ?
12-LOX inh: 4.0%[57.4 µM]; Sfp inh: 10.3%; G9a inh: 31.6µM*; BAZ2B inh: 1.26µM*

Results for Cc1nc2c3ccccc3ccc2c2ccccc12 ?
12-LOX inh: 38.6%

How did COc1cccc(C2CC3(CC(C)(C)NC(=S)N3)Oc3cc(O)ccc32)c1 (stereo unspecified) do in these assays?
12-LOX inh: inconclusive; Sfp inh: -16.8%; G9a inh: inconclusive; BAZ2B inh: inconclusive; HP1b chromo inh: 1.5%; JMJD2A Tudor: -33.8%

Results for CCOc1ccc(S(=O)(=O)NCCC(=O)N2CCN(c3ccc(OC)cc3)CC2)cc1 ?
12-LOX inh: inconclusive; Sfp inh: 10.4%; G9a inh: 44.7µM*; BAZ2B inh: inconclusive; HP1b chromo inh: inconclusive; JMJD2A Tudor: inconclusive

What do the screens show for `COc1ccc(CN2C(=O)CO[C@H](c3ccc(NC(=O)c4cccs4)cc3)[C@H]2CO)cc1`?
12-LOX inh: -6.7%

How did COc1cc(C(=O)N/N=C/c2ccc(OC(=O)c3ccccc3)c(OC)c2)ccc1O do in these assays?
12-LOX inh: inactive; Sfp inh: -6.5%; BAZ2B inh: -18.8%; HP1b chromo inh: 3.6%; JMJD2A Tudor: -10.4%

What do the screens show for `COc1ccc(CN2CC3=C(C2=O)C(c2ccc(C)cc2)NC(=O)N3)cc1` (stereo unspecified)?
12-LOX inh: -6.9%

How did O=C1NC(=Nc2ccccc2Cl)S/C1=C\c1cccc([N+](=O)[O-])c1O do in these assays?
12-LOX inh: inconclusive; Sfp inh: -22.6%; G9a inh: 8.91µM*; BAZ2B inh: 11.2µM*; HP1b chromo inh: inconclusive; JMJD2A Tudor: 39.8µM*

Results for CC(=O)NCCCC(=O)N1CCOC2(CCN(C(=O)C3CCN(C)CC3)CC2)C1 ?
12-LOX inh: 2.7%[6.33 µM]

What do the screens show for `O=C(Nc1ccc(Cl)cc1)Nc1nnc(COc2ccc(Cl)cc2)s1`?
12-LOX inh: 3.7%

How did Nc1ccc(S(=O)(=O)Nc2ccccn2)cc1 do in these assays?
12-LOX inh: inconclusive; Sfp inh: 12.6%; G9a inh: 25.1µM*!; BAZ2B inh: 19.8%; HP1b chromo inh: 23.3%; JMJD2A Tudor: -3.6%

How did CCN(CC)c1ccc(CNc2ccc3c(c2)ncn3C(C)(C)C)cc1 do in these assays?
12-LOX inh: 0.0%; Sfp inh: inconclusive; G9a inh: 14.1µM*; BAZ2B inh: 11.2µM*; HP1b chromo inh: inconclusive; JMJD2A Tudor: 14.1µM*

What do the screens show for `O=C1CCCC2=C1C1O[C@](c3ccsc3)(Cc3c1ccc1ccccc31)O2`?
Sfp inh: -16.6%; G9a inh: -21.6%[2.33 µM]; BAZ2B inh: -0.4%[22.9 µM]

How did Cc1ccc(N=Nc2ccc(O)cc2)c(Br)c1 do in these assays?
12-LOX inh: 3.3%; Sfp inh: -7.0%; BAZ2B inh: 44.7µM*; HP1b chromo inh: inconclusive; JMJD2A Tudor: 35.5µM*

What do the screens show for `COCCn1nnnc1C(c1ccc(OC)cc1OC)N1CCN(c2ccccc2)CC1` (stereo unspecified)?
12-LOX inh: 0.0%; Sfp inh: -12.4%; G9a inh: inconclusive; BAZ2B inh: inconclusive; HP1b chromo inh: 3.1%; JMJD2A Tudor: inconclusive

Results for O=C(c1ccncc1)N1N=C(c2ccc(Br)cc2)CC1c1ccccc1O (stereo unspecified) ?
12-LOX inh: inconclusive; Sfp inh: -70.0%; G9a inh: -21.2%; BAZ2B inh: -35.9%; HP1b chromo inh: -16.3%; JMJD2A Tudor: inconclusive

What do the screens show for `COc1ccccc1CN1CCN(C(=O)c2ccncc2)CC1`?
12-LOX inh: inconclusive; Sfp inh: inconclusive; G9a inh: inconclusive; BAZ2B inh: 25.1µM*; HP1b chromo inh: inconclusive; JMJD2A Tudor: 7.94µM*

How did COc1ccc(CNC(=O)CCSc2nc(-c3ccc4c(c3)OCO4)cc(C(F)(F)F)n2)cc1 do in these assays?
12-LOX inh: 8.0%; Sfp inh: 79.4µM*; G9a inh: 9.6%[59 µM]; BAZ2B inh: 57.8%; HP1b chromo inh: 43.2%; JMJD2A Tudor: -7.3%

How did CCCCCCC(=O)N(O)C1CC(=O)N(c2ccc(F)cc2)C1=O (stereo unspecified) do in these assays?
12-LOX inh: inconclusive; Sfp inh: 20µM*; BAZ2B inh: -8.1%; HP1b chromo inh: 35.5µM*; JMJD2A Tudor: 50.1µM*

What do the screens show for `Cc1ccc(-c2[nH]c3ccccc3c2C=O)cc1`?
12-LOX inh: 7.9%

How did Cc1csc(NC(=O)c2ccc(C)c([N+](=O)[O-])c2)n1 do in these assays?
12-LOX inh: inconclusive; Sfp inh: inconclusive; G9a inh: 10µM*; BAZ2B inh: inconclusive; HP1b chromo inh: 1.2%; JMJD2A Tudor: -33.3%

Results for COc1ccc(Nc2nc(-c3cccs3)cs2)c(OC)c1 ?
12-LOX inh: inconclusive; Sfp inh: inconclusive; G9a inh: 11.2µM*; BAZ2B inh: 31.6µM*; HP1b chromo inh: 50.1µM*; JMJD2A Tudor: 2.51µM*

What do the screens show for `O=C(Cc1ccc(Cl)cc1)NNC(=O)c1cnccn1`?
12-LOX inh: 1.2%; Sfp inh: 8.0%; G9a inh: inconclusive; BAZ2B inh: 5.7%; HP1b chromo inh: 8.5%; JMJD2A Tudor: 50.1µM*
